From PubChem
SNCA expr inhib: reduces expression of the alpha-synuclein gene; HEK-293 SNCA-luciferase knock-in, luminescence, 24 h; Potency, µM (series often up to 57.2 µM), for the others: at the top dose activity change, negative = inhibition, most hits filed as inhibitors; 0.17% of 140,000 active; AID 1671194;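 also: potency is read from the fitted curve at half-maximal effect; plate controls were DMSO cells for no effect and cell-free wells for full effect; nearly all actives have a fitted effect of over 45% in size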
IP6K1 inhibitor: inhibitors of human IP6K1 | Q92551 | IP6K1 kinase, ADP-Glo luminescence, 2 h; hits give low values | activity change, % (series mostly up to about 58 µM) | 0.81% of 140,000 active | AID 1645851; in the data active = activity change below about -25%; also: % is scaled to controls: 0 for no effect and ±100 for the full control effect
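ADP-Glo luminescence measures ADP made by human IP6K1 during a 2 h RT reaction with ATP/IP6 (mix at 1.3 mM/130 uM); top library doses 57.5 and 19.1 uM final.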
HEK293 viab: counter-screen for SNCA expression inhibitors: cell viability; HEK-293-SNCA-luc viability, GF-AFC fluorescence, 24 h; Potency, µM (top dose mostly 57.1 µM), for the others: at the top dose activity change, negative = cytotoxicity, most hits filed as cytotoxic; 0.12% of 150,000 active;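 also: potency is read from the fitted curve at half-maximal effect; 0% = DMSO-treated cells and -100% = medium-only wells without cells; nearly all actives have a fitted effect of over 30% in size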
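HEK-293-SNCA-luc cells (1500/well) plated 24 h, then exposed 24 h to a dilution series; GF-AFC added 30 min at 37C, fluorescence 405/540 nm; normalised to medium-only and DMSO wells, Hill fit.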
KDM5B inh: inhibitors of human KDM5B histone demethylase; Q9UGL1; KDM5B demethylase, FDH-coupled NADH fluorescence (FDH is formaldehyde dehydrogenase); Potency, µM (titrated, usually from 57.7 µM), hits mostly inhibitors; 2.6% of 220,000 active; AID 1347165; also: potency is read from the fitted curve at half-maximal effect; 0% is about no effect; nearly all actives have a fitted effect of over 70% in size
Target sequence (Q9UGL1 whole entry, looked up): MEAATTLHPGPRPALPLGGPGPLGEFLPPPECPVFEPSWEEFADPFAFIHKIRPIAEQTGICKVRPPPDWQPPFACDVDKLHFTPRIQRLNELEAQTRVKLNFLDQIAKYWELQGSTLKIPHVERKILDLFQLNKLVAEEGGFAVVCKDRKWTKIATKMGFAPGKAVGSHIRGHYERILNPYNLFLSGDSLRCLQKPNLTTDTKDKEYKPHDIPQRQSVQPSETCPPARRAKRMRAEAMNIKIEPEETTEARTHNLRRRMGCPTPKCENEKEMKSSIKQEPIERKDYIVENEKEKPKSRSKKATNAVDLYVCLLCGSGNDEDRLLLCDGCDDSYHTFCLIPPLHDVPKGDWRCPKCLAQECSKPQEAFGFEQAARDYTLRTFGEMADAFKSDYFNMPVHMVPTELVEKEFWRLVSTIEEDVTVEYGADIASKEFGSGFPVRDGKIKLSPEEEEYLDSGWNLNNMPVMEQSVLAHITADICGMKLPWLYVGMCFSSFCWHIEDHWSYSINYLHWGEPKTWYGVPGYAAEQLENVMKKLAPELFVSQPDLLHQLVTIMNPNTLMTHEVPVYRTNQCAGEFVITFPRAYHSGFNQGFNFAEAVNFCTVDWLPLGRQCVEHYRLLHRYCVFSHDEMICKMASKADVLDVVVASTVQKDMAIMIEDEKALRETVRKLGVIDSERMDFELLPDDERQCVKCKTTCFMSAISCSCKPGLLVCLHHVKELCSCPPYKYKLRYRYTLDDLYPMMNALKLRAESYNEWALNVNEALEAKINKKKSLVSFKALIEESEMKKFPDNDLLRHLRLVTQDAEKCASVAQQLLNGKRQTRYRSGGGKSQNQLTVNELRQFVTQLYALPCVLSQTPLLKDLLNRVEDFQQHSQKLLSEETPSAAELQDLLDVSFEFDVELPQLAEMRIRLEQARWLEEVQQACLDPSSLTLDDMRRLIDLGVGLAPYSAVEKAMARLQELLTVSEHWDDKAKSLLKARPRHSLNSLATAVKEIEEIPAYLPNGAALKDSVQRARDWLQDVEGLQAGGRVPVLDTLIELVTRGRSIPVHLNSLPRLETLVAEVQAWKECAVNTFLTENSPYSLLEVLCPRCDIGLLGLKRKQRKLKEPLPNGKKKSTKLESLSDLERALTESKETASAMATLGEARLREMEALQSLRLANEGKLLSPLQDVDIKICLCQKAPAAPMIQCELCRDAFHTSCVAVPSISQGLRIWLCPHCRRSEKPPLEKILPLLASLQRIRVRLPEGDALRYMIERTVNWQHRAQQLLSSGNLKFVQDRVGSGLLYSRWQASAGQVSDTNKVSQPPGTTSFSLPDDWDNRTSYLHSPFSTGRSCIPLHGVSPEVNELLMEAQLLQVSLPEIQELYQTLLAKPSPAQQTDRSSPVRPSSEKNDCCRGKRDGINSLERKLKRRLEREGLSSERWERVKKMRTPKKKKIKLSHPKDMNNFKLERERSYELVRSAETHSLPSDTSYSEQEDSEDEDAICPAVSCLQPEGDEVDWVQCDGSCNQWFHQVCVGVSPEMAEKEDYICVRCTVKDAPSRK
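Here, H3K4me3 peptide (12.5 µM in substrate mix) is demethylated by KDM5BΔAP, 200 nM final, after 10 min compound exposure. Formaldehyde product is coupled through FDH (0.25 U/mL in mix) to NADH fluorescence; 30-min ΔRFU feeds dose-response curves.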
Starred values were filed as active, the others as inactive; i = inactive; ? = inconclusive; . = not tested or not shown; ! = not active in a repeat; [ ] = remark or other dose. Rows were chosen to be rich in hits. Some 2.8% of all compounds tested hit in one or more screens of this group. Unless noted, calls follow the shape of the dose curve; as a rule, active = well fitted curve in the direction sought with a large enough effect; inconclusive = small, poorly fitted or top-dose-only effect, or another doubt; inactive = no such curve, though single readings can be large; an effect the other way counts as inactive or inconclusive.

SMILES	SNCA expr inhib	IP6K1 inhibitor	HEK293 viab	KDM5B inh
Cc1cnc(CCN)n1CC1CC1	1%	-4	?	7.9µM*
Cc1nnc2n1CCC(NC(=O)c1nn(C)c3ccccc13)CC2 (stereo not given)	0%	11	10%	?
CC(C)c1ccc(OCC(=O)N2CCN(CCc3ccccn3)CC2)cc1	31%	-19	4%	i
COc1ccccc1NC(=O)N1C[C@@H]2C[C@H](C1)c1c(C3CCCCC3)ccc(=O)n1C2	2%[87.6 µM]	-4	-16%[87.6 µM]	i
CC[C@H]1C[C@H]2[C@@H]3CCC4=CC(=O)CC[C@@H]4[C@H]3CC[C@]2(C)[C@H]1O	13%[25.6 µM]	-12	1%	.
CNc1ccc2oc(C[C@H]3O[C@@]4(CC[C@H]3C)O[C@H]([C@H](C)C(=O)c3ccc[nH]3)[C@H](C)C[C@H]4C)nc2c1C(=O)O	28µM*	.	?	.
CC(C)NC(=O)NC[C@H]1C[C@@H]2CCN1C[C@@H]2CN1CCOCC1	11%[87.6 µM]	17	3%[87.6 µM]	i
Cc1nc(-c2ccco2)cc([C@H]2CN3CC[C@H]2C[C@@H]3CNC2CCOCC2)n1	11%[87.6 µM]	4	-11%[87.6 µM]	22µM*
COc1ccc(OC)c(-c2cnc3[nH]cc(CC(=O)N4CCN(C)CC4)c3c2)c1	-14%[87.6 µM]	-7	0%[87.6 µM]	i
COc1ccc([C@@H]2CN(C(=O)Nc3ccc(C)cc3)[C@@H]3C4CCN(CC4)[C@@H]32)cc1	119%	9	10%	i
COc1cc2c(cc1Oc1ccccc1)NC(=O)C21CCN(Cc2ccccc2)CC1	?	-16	-20%[87.6 µM]	i
O=C(Cc1ccc(Cl)cc1)N1CCN(C2CCN(Cc3ccccn3)C2=O)CC1 (stereo not given)	-20%	9	2%	i
Cc1ccc(C(=O)NC[C@H]2C[C@@H]3CCN2C[C@@H]3c2cc(-c3cccs3)nc(C)n2)cc1	?	19	?	35µM*
CNc1nc(N2C[C@H]3CN(CCOC)C[C@@]3(C(=O)O)C2)ncc1F	?	22	-1%	16µM*
CN1CCN(C(=O)Cc2c[nH]c3ncc(-c4cccc(Cl)c4)cc23)CC1	4%[87.6 µM]	-21	-5%[87.6 µM]	35µM*
Cc1nc(-c2ccco2)cc([C@H]2CN3CC[C@H]2C[C@@H]3CNC(=O)Cc2cccs2)n1	20%[87.6 µM]	7	0%[87.6 µM]	18µM*
Cn1c(=O)n(C)c2cc(CNCCc3ccc(F)cc3)ccc21	-6%	7	?	i
CNc1ccc(OC2CCNCC2)nc1	0%	18	14%	28µM*
CCCCCCn1c(=O)c(C(=O)Nc2ccc(C(=O)OCCC)cc2)c(O)c2ccccc21	.	10	-21%[12.5 µM]	.
COc1ccc(N2CC3CCC(C2)N3CC(F)(F)F)cn1	-9%	-6	0%	56µM*
Cc1nc(-c2ccco2)cc([C@H]2CN3CC[C@H]2C[C@@H]3CNC(=O)c2cccs2)n1	29%[87.6 µM]	17	-5%[87.6 µM]	?
CNc1ccc2oc(C[C@H]3O[C@@]4(CC[C@H]3C)O[C@H](C(C)C(=O)c3ccc[nH]3)[C@H](C)C[C@H]4C)nc2c1C(=O)O (stereo not given in full)	.	7	9.5µM*	.
COCCC(=O)N1C[C@@H]2C[C@H](C1)c1ccc(-c3cccc(C(F)(F)F)c3)c(=O)n1C2	-10%[87.6 µM]	7	-11%[87.6 µM]	40µM*
C=C1[C@@H](C)[C@H]2[C@H](Cc3ccccc3)NC(=O)[C@]23OC(=O)/C=C/C(=O)CCC[C@@H](C)C/C=C/[C@H]3[C@@H]1O	.	-11	12µM*	.
CCn1cc(S(=O)(=O)N2[C@H]3CC[C@@H]2c2cnc(C)nc2C3)cn1	1%	1	6%	i
SMILES	SNCA expr inhib	IP6K1 inhibitor	HEK293 viab	KDM5B inh
Cc1nc(-c2ccc(N(C)C)cc2)cc([C@H]2CN3CC[C@H]2C[C@@H]3CNC(=O)NC(C)C)n1	1%[87.6 µM]	-12	-21%[87.6 µM]	11µM*
Cc1ccccc1-c1cnc2[nH]cc(CC(=O)N3CCN(C)CC3)c2c1	-20%[87.6 µM]	-12	1%[87.6 µM]	32µM*
Cc1nnc2n1-c1sc(CCc3ccc(CC(C)C)cc3)cc1C(c1ccccc1Cl)=NC2C (stereo not given)	-62%[25.6 µM]	-7	?	.
COc1ccc(C(=O)N2CCC3(CC2)C(=O)Nc2cc(OCC4CC4)c(OC)cc23)cc1	7%[87.6 µM]	-20	4%[87.6 µM]	i
O=C1NCCCCCN(Cc2cccnc2)[C@H]2CCC[C@@H]12	9%	-5	4%	?
Cc1ccc2c(n1)N(C)[C@H](CO)CCN(CC(C)C)C2	13%[87.6 µM]	-8	2%[87.6 µM]	16µM*
O=C(c1ccncc1)N1C[C@@H]2C[C@H](C1)c1ccc(-c3cccc(C(F)(F)F)c3)c(=O)n1C2	1%	11	-10%	28µM*
COc1ccc2c(c1OC)CN1CCc3cc4c(cc3C1C2)OCO4 (stereo not given)	3µM*!	14	?	.
CN1CCc2cc3c(cc2C1C1OC(=O)c2c1ccc1c2OCO1)OCO3 (stereo not given)	.	1	9%	.
O=C(c1cn(Cc2ccc(F)cc2)c2ccccc12)C1CCCCC1	.	.	.	i
CC(=O)O[C@]1(C)C(=O)OC/C2=C/CN(C)CCC(OC(=O)[C@@](O)(C(C)O)C[C@H]1C)C2=O (stereo not given in full)	.	.	.	i
CCCn1c(C)cnc1CCNC(=O)c1nn(C)c2ccccc12	24%	-6	-6%	25µM*
Cc1nc(-c2ccc(N(C)C)cc2)cc([C@H]2CN3CC[C@H]2C[C@@H]3CNC(=O)c2ccco2)n1	-24%	-4	-5%	25µM*
O=C1NCCCCCCN(Cc2cccnc2)[C@H]2CCC[C@@H]12	?	9	-3%	7.9µM*
O=C(O)CSCC(=O)N1C[C@@H]2C[C@H](C1)c1ccc(-c3cccc(C(F)(F)F)c3)c(=O)n1C2	-8%	12	-1%	32µM*
Cc1ccncc1C(=O)N1[C@H]2CC[C@@H]1c1cnc(-c3ccc(F)cc3)nc1C2	-5%	-3	0%	i
C=C1[C@@H](C)C2[C@H](Cc3ccccc3)NC(=O)[C@@]23C(/C=C/C[C@H](C)C[C@@](C)(O)/C=C/[C@@H]3OC(C)=O)[C@@H]1O (stereo not given in full)	.	-1	-23%	.
Cc1nc(-c2ccc(N(C)C)cc2)cc([C@H]2CN3CC[C@H]2C[C@@H]3COC(=O)Nc2ccccc2)n1	?	-8	?	?
c1cnc2c(c1)NC1(CCCNC1)C(=NC1CCCC1)N2 (stereo not given)	1%	0	7%	25µM*
CN1CCN(C(=O)Cc2c[nH]c3ncc(-c4cccc(F)c4)cc23)CC1	5%[87.6 µM]	-12	8%[87.6 µM]	28µM*
CC(C)(C)CC(=O)N1C[C@@H]2C[C@H](C1)c1ccc(NC(=O)Nc3cccc(F)c3)c(=O)n1C2	62%	-14	-3%	28µM*
COc1ccc(-c2cc3c(cn2)CN(C)CCN3)cc1OC	160%[87.6 µM]	-10	13%[87.6 µM]	35µM*
Cc1noc(C)c1-c1cnc2[nH]cc(CC(=O)N3CCN(C)CC3)c2c1	53%[87.6 µM]	4	6%[87.6 µM]	28µM*
Cc1cc(C)n(CC(=O)N2[C@H]3CC[C@@H]2c2cnc(-c4ccc(F)cc4)nc2C3)n1	33%	1	0%	i
Cc1ccc(Cn2cccc(C(=O)Nc3ccc4c(c3)OCCO4)c2=O)cc1	236%	16	6%	i
